In PubChem BioAssay (NCI):
Where “and” joins values, the source holds several entries; their conditions need not be identical. Identical values can stand only once. Compounds without any hit were thinned out: in the full panel of roughly 83,000, 20% have a hit.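 48-hour exposure, single concentration, 96-well plates; percent growth endpoint where 0 means no net growth. Active: below 10.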 Values without a mark were called inactive. Calls of active or inactive are those of the source.

tested on: HL-60(TB) leukemia; test: NCI-60 one-dose screen, 48 h (100 = growth as untreated, 0 = no growth, -100 = all killed); conditions: 10 µM unless noted

| Compound | growth |
| --- | --- |
| O=S(=O)(Nc1ccccc1)c1ccc(C2CC3(Cl)C(Cl)=C(Cl)C2(Cl)C3(Cl)Cl)cc1 (centres undefined) | 13% |
| COc1ccc(C(=O)N2NC(=O)/C(=C/c3ccc(Br)cc3)N=C2c2ccccc2)cc1 | 4.51% (active) |
| O=c1c2cc(F)ccc2oc2c(NCCNCCO)nc3ccccc3c12 | 70.5% |
| COc1ccc(C(=O)COC(=O)[C@H](C[Se][Se]C[C@H](NC(=O)c2ccc(Br)cc2F)C(=O)OCC(=O)c2ccc(OC)cc2)NC(=O)c2ccc(Br)cc2F)cc1 | 2.8% (active) |
| Fc1ccc(-c2nnc(-c3c(-c4ccc(F)cc4)nc4ncccn34)o2)cc1 | 87.8% |
| CCC1S/C(=N\N=C(/C)c2ccc[nH]2)N(c2ccccc2)C1=O (centres undefined) | -63.7% (active) |
| COc1cc(N2C(=O)[C@H](O)C2c2ccc(SC)cc2)cc(OC)c1OC (some centres undefined) | -41% (active) |
| NC(CCc1nc2ccccc2c(=O)[nH]1)C(=O)O (centres undefined) | 103% |
| O=C(CCl)N(O)c1ccc(/C=C/c2ccccc2)cc1 | 69.4% and 51% |
| COc1cccc2c1C=C1CCCCC3=Cc4c(OC)cccc4OC13O2 | 19.1% |
| CC(=O)C1=C(O)C=C2Oc3c(C(=O)/C=C/c4c(Cl)cccc4Cl)c(O)c(C)c(O)c3[C@]2(C)C1=O | -39.3% (active) |
| CCN(CC)CCOc1ccc(C(=C(C)c2ccc(Cl)cc2)c2ccc(OCCN(CC)CC)cc2)cc1 | -55.5% (active) |
| CN1CNC(=O)NC1 | 85.5% and 102% |
| CN(C)CCCN1c2ccccc2Sc2ccc(Cl)cc21 | 107% and 92.5% |
| Cc1ncc(CO)c(C(=O)O)c1O | 84.2% |
| O=C(NCc1cccc(C(F)(F)F)c1)[C@H](CCC(=O)N1CCN(C2CCCCC2)CC1)N1C(=O)[C@@H](N2C(=O)OC[C@@H]2c2ccccc2)[C@H]1/C(Cl)=C/c1ccccc1 | 5.62% (active) |
| C[C@]12C=CC(=O)C=C1CCC1C2[C@@H](O)C[C@@]2(C)C1CC[C@]2(O)C(=O)COC(=O)CCC(=O)O (some centres undefined) | 104% |
| CCCCN1C(=O)c2cccc3c(-c4ccc5c(c4)ncn5C4CCCCC4)ccc(c23)C1=O | 99.7% |
| COC(=O)C(=C\c1ccc2c(c1)OCO2)/C(=C/c1ccc2c(c1)OCO2)C(=O)OC | 112% |
| Nc1nc(N)c2[nH]cnc2n1 | 87.5% |

| Compound | growth |
| --- | --- |
| CCCCCCCCCCCCCCCCOP(=O)([O-])OCC[N+](C)(C)C | -29.6% (active) |
| O=C1NN(C(=O)c2ccc(Cl)cc2)C(c2ccccc2)=N/C1=C\c1ccc(F)cc1 | -3.45% (active) |
| CSC1=NC(=Nc2c(C)cccc2C)C2(CCC(C(C)(C)C)CC2)N1c1ccc(Cl)cc1 (centres undefined) | 53.4% |
| O=C(O)C(Cc1ccc(OS(=O)(=O)Cc2ccccc2)cc1)NS(=O)(=O)Cc1ccccc1 (centres undefined) | 109% and 82.6% |
| COc1ccc(-c2nnc(SCC(=O)Nc3ccc(C(=O)/C=C/c4ccccc4)cc3)n2-c2ccccc2)cc1OC | 65.3% |
| Cc1onc(-c2ccccc2)c1C(=O)N/N=C/c1cc(Cl)cc(Cl)c1O | 15.7% |
| O=C(O)c1ccc(-c2nn(-c3ccc(C(=O)O)cc3)cc2/C=N/Nc2c(F)c(F)cc(F)c2F)cc1 | 96.5% |
| C#Cc1cccc(NC(=O)c2ccc(NC(=O)CCl)cc2)c1 | 11.7% [8.25 µM] |
| CCOc1ccc(NC2=C(Cl)C(=O)c3ccccc3C2=O)cc1 | 32% |
| CC12CCC(C(=O)CC1=O)C2(C)C (centres undefined) | 71.5% and 93.6% |
| COc1cccc(CNc2ncnc3c2ncn3C2OC(CO)C(O)C2O)c1O (centres undefined) | -47% (active) |
| O=C(O)c1cn(C2CC2)c2cc(N3CCN(C(=O)c4cc(-c5ccc(Cl)cc5)nc5ccccc45)CC3)c(F)cc2c1=O | 101% |
| COc1cc(-c2nc(SCCC(C)C)nc(Nc3ccccc3Cl)c2C#N)cc(OC)c1OC | 101% |
| O=C(N/N=C/c1cccc2ccccc12)C1CC1 | 71.3% and 95.7% |
| O=[N+]([O-])c1ccc(N/N=C/c2c(O)ccc3ccccc23)nc1 | 9.55% (active) |
| N#C/C(=C\c1ccc2ccccc2c1)c1cc2ccccc2[nH]1 | 10.5% |
| CN(C)CCNC(=O)n1cc(-c2ccncc2)c(-c2cc(O)cc(Cl)c2)n1 | 87.1% |
| CCOC(=O)C1=C(N)Oc2c(sc3c(F)cccc23)C1c1ccc(O)cc1 (centres undefined) | 18.4% |
| O=C1CSC(=S)N1Cc1cccnc1 | 13.8% |
